{
  "source": "the supplement of paper PMC8728848",
  "assay_in_all_cases": "glycan array binding signal (z-score within array); higher = stronger binding",
  "settings_in_all_cases": "glycan notation: IUPAC condensed, linker removed",
  "key": {"[1]": {"system": "Fuc(a1-2)Gal(b1-3)GalNAc(b1-3)Gal", "method_in_brief": "(§1)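 Glycan array data were curated from 3228 arrays in the Consortium for Functional Glycomics database and kept only where the protein sequence was available. Glycan names were converted to IUPAC-condensed notation, and columns mapping to the same glycan were averaged. The binding signal is a within-array Z-score, averaged across arrays of the same protein sequence at different concentrations or buffers and across linkers. Negative Z-scores can be read as non-binding.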"}, "[2]": {"system": "Fuc(a1-2)Gal(b1-3)GlcNAc6S", "method_in_brief": "as §1"}, "[3]": {"system": "Fuc(a1-2)Gal(b1-4)GlcNAc(b1-2)Man(a1-3)[Fuc(a1-2)Gal(b1-4)GlcNAc(b1-2)Man(a1-6)]Man(b1-4)GlcNAc(b1-4)[Fuc(a1-6)]GlcNAc", "method_in_brief": "as §1"}, "[4]": {"system": "Fuc(a1-2)Gal(b1-4)GlcNAc(b1-3)Gal(b1-4)GlcNAc(b1-2)Man(a1-3)[Fuc(a1-2)Gal(b1-4)GlcNAc(b1-3)Gal(b1-4)GlcNAc(b1-2)Man(a1-6)]Man(b1-4)GlcNAc(b1-4)GlcNAc", "method_in_brief": "as §1"}, "[5]": {"system": "Fuc(a1-2)Gal(b1-3)GlcNAc(b1-2)Man(a1-3)[Fuc(a1-2)Gal(b1-3)GlcNAc(b1-2)Man(a1-6)]Man(b1-4)GlcNAc(b1-4)GlcNAc", "method_in_brief": "as §1"}, "Fuc(a1-2)Gal(b1-3)GalNAc": {"system": "Fuc(a1-2)Gal(b1-3)GalNAc", "method_in_brief": "as §1"}, "[6]": {"system": "Fuc(a1-2)Gal(b1-3)GlcNAc(b1-2)Man(a1-3)[Fuc(a1-2)Gal(b1-3)GlcNAc(b1-2)Man(a1-6)]Man(b1-4)GlcNAc(b1-4)[Fuc(a1-6)]GlcNAc", "method_in_brief": "as §1"}, "Fuc(a1-2)Gal(b1-4)Glc6S": {"system": "Fuc(a1-2)Gal(b1-4)Glc6S", "method_in_brief": "as §1"}, "[7]": {"system": "Fuc(a1-2)Gal(b1-4)GlcNAc(b1-3)GalNAc", "method_in_brief": "as §1"}, "[8]": {"system": "Fuc(a1-2)Gal(b1-3)GlcNAc(b1-3)[Fuc(a1-3)[Gal(b1-4)]GlcNAc(b1-6)]Gal(b1-4)Glc", "method_in_brief": "as §1"}, "[9]": {"system": "Fuc(a1-2)Gal(b1-3)[Fuc(a1-4)]GlcNAc(b1-2)Man(a1-3)[Fuc(a1-2)Gal(b1-3)[Fuc(a1-4)]GlcNAc(b1-2)Man(a1-6)]Man(b1-4)GlcNAc(b1-4)GlcNAc", "method_in_brief": "as §1"}, "[10]": {"system": "Fuc(a1-2)Gal(b1-3)GlcNAc(b1-3)GalNAc", "method_in_brief": "as §1"}, "[11]": {"system": "Fuc(a1-2)Gal(b1-3)GlcNAc(b1-3)[Gal(b1-4)GlcNAc(b1-6)]Gal(b1-4)Glc", "method_in_brief": "as §1"}, "[12]": {"system": "Fuc(a1-2)Gal(b1-3)[Fuc(a1-4)]GlcNAc", "method_in_brief": "as §1"}, "[13]": {"system": "Fuc(a1-2)Gal(b1-4)GlcNAc(b1-2)[Fuc(a1-2)Gal(b1-4)GlcNAc(b1-4)]Man(a1-3)[Fuc(a1-2)Gal(b1-4)GlcNAc(b1-2)Man(a1-6)]Man(b1-4)GlcNAc(b1-4)GlcNAc", "method_in_brief": "as §1"}, "Fuc(a1-2)Gal(b1-3)GlcNAc": {"system": "Fuc(a1-2)Gal(b1-3)GlcNAc", "method_in_brief": "as §1"}, "[14]": {"system": "Fuc(a1-2)Gal(b1-4)GlcNAc(b1-3)Gal(b1-4)GlcNAc(b1-3)Gal(b1-4)GlcNAc", "method_in_brief": "as §1"}, "[15]": {"system": "Fuc(a1-2)Gal(b1-4)GlcNAc(b1-3)Gal(b1-4)GlcNAc", "method_in_brief": "as §1"}, "[16]": {"system": "Fuc(a1-2)Gal(b1-3)GlcNAc(b1-3)[Fuc(a1-2)Gal(b1-3)GlcNAc(b1-6)]GalNAc", "method_in_brief": "as §1"}, "[17]": {"system": "Fuc(a1-2)Gal(b1-3)[Fuc(a1-4)]GlcNAc(b1-2)Man(a1-3)[Fuc(a1-2)Gal(b1-3)[Fuc(a1-4)]GlcNAc(b1-2)Man(a1-6)]Man(b1-4)GlcNAc(b1-4)[Fuc(a1-6)]GlcNAc(b1-4)[Fuc(a1-6)]GlcNAc", "method_in_brief": "as §1"}},
  "note": "This is one part of a sample in which the strongest signals are shown more often than they occur.",
  "data": [
    {"substance": "LcI (Legionella pneumophila)", "values": [
      {"measurement": "glycan array binding signal (z-score)", "setting": "[1]", "result": 4.24},
      {"measurement": "glycan array binding signal (z-score)", "setting": "[2]", "result": 1.6},
      {"measurement": "glycan array binding signal (z-score)", "setting": "[3]", "result": 0.257},
      {"measurement": "glycan array binding signal (z-score)", "setting": "[4]", "result": 3.4}
    ]},
    {"substance": "AgI/IIC123-GFP (Streptococcus mutans)", "values": [
      {"measurement": "glycan array binding signal (z-score)", "setting": "[1]", "result": -0.278},
      {"measurement": "glycan array binding signal (z-score)", "setting": "[5]", "result": -0.189},
      {"measurement": "glycan array binding signal (z-score)", "setting": "[3]", "result": -0.573}
    ]},
    {"substance": "SiiE (Salmonella typhimurium), A0A0H3NVH0", "values": [
      {"measurement": "glycan array binding signal (z-score)", "setting": "Fuc(a1-2)Gal(b1-3)GalNAc", "result": -1.18},
      {"measurement": "glycan array binding signal (z-score)", "setting": "[6]", "result": 2.35},
      {"measurement": "glycan array binding signal (z-score)", "setting": "Fuc(a1-2)Gal(b1-4)Glc6S", "result": 3.24},
      {"measurement": "glycan array binding signal (z-score)", "setting": "[7]", "result": -0.206}
    ]},
    {"substance": "SpGH101 (Streptococcus pneumoniae), Q8DR60", "values": [
      {"measurement": "glycan array binding signal (z-score)", "setting": "[8]", "result": -0.216},
      {"measurement": "glycan array binding signal (z-score)", "setting": "[9]", "result": 0.018}
    ]},
    {"substance": "AgI/II Vhelical-GFP (Streptococcus mutans)", "values": [
      {"measurement": "glycan array binding signal (z-score)", "setting": "[10]", "result": -0.178},
      {"measurement": "glycan array binding signal (z-score)", "setting": "[11]", "result": -0.296},
      {"measurement": "glycan array binding signal (z-score)", "setting": "[12]", "result": -0.149},
      {"measurement": "glycan array binding signal (z-score)", "setting": "[13]", "result": -0.246}
    ]},
    {"substance": "Wza (Escherichia coli), P0A930", "values": [
      {"measurement": "glycan array binding signal (z-score)", "setting": "Fuc(a1-2)Gal(b1-3)GlcNAc", "result": 0.769},
      {"measurement": "glycan array binding signal (z-score)", "setting": "[13]", "result": 0.441}
    ]},
    {"substance": "BambL (Burhholderia ambifaria), Q0B4G1", "values": [
      {"measurement": "glycan array binding signal (z-score)", "setting": "[10]", "result": -0.211},
      {"measurement": "glycan array binding signal (z-score)", "setting": "[14]", "result": 3.79},
      {"measurement": "glycan array binding signal (z-score)", "setting": "[15]", "result": 3.14},
      {"measurement": "glycan array binding signal (z-score)", "setting": "[7]", "result": -0.033}
    ]},
    {"substance": "GspB (Streptococcus gordonii), Q939N5", "values": [
      {"measurement": "glycan array binding signal (z-score)", "setting": "[14]", "result": 0}
    ]},
    {"substance": "Epa22", "values": [
      {"measurement": "glycan array binding signal (z-score)", "setting": "[10]", "result": -0.565},
      {"measurement": "glycan array binding signal (z-score)", "setting": "[16]", "result": -0.12},
      {"measurement": "glycan array binding signal (z-score)", "setting": "[17]", "result": 0.488}
    ]},
    {"substance": "Actinohivin (Actinomycete K97)", "values": [
      {"measurement": "glycan array binding signal (z-score)", "setting": "[17]", "result": 0.06}
    ]}
  ]
}
